Test results taken from PubChem BioAssay AID489043 (National Center for Advancing Translational Sciences (NCATS), 2010).
Inconclusive results are not listed. A number with no mark means an inactive call. Calls of active or inactive are those of the source. Calls follow the shape of the dose curve; as a rule, active = well fitted activation curve with a large enough effect; inconclusive = small, poorly fitted or top-dose-only effect; inactive = flat fitted curve, though single readings scatter.

target: Relaxin receptor 2 (Homo sapiens) (UniProt Q8WXD0); experiment: qHTS Assay for Agonists of the Relaxin Receptor RXFP1: RXFP2 Hit Validation; conditions: HEK293 RXFP2 cAMP TR-FRET, 30 min; series mostly up to 115 µM; activation: at the top concentration; also: nearly all actives have a fitted effect of over 65% in size
Sequence (Q8WXD0 whole entry, looked up): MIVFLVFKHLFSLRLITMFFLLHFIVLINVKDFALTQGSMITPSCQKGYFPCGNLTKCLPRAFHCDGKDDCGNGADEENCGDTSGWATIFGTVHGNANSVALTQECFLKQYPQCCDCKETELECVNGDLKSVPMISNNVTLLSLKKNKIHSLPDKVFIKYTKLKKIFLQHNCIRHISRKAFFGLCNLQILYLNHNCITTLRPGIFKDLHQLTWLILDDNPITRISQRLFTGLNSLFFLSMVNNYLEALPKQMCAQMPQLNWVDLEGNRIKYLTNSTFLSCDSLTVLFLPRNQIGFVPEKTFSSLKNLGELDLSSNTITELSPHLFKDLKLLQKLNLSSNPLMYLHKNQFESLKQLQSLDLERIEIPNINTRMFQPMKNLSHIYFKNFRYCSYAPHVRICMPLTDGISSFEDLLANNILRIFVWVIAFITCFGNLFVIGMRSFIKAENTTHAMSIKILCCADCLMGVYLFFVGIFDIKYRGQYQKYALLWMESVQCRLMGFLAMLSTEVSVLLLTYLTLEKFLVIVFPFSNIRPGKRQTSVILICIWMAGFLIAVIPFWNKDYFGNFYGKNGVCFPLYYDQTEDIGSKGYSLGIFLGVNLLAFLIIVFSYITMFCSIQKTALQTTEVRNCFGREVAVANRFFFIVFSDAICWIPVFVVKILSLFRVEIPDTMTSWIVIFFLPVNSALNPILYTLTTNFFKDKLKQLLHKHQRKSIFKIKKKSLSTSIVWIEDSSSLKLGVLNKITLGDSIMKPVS
In short: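 TR-FRET cAMP read-out in lysed HEK293 RXFP2 cells, normalized to buffer (basal) and 29 nM porcine relaxin (100%). Compounds 30 min, 37C, with Ro 20174 present. EC50 via standard Hill equation.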
Potency is read from the fitted curve at half-maximal effect.

Row | Structure (SMILES) | activation | Potency
1 | Cc1ccccc1NC(=O)CNc1ccccc1C(=O)NCc1ccco1 | 2.32% [at 125 µM] | 
2 | O=C(O)c1cccc(CSc2nnc(Cc3ccccc3)o2)c1 | 3.94% [at 44.7 µM] | 
3 | O=C(Cn1cnc2c(nnn2-c2ccc(F)cc2)c1=O)NCC1CCCO1 (stereo unspecified) |  | 11 µM (active)
4 | CC(C)(C)C(=O)Nc1ccccc1C(=O)NCc1ccco1 | 4.53% [at 125 µM] | 
5 | Cn1c(N)c(C(=O)CSc2nnc(NC3CCCCC3)s2)c(=O)n(C)c1=O | -14.8% | 
6 | COc1ccc(CNC(=O)CN2C(=O)NC(C)(c3cccc(Br)c3)C2=O)cc1 (stereo unspecified) | 0.421% | 
7 | CCn1c(=O)c2sccc2n2c(CCCC(=O)NCc3cccnc3)nnc12 | 27.9% | 
8 | CCOc1ccc2cc(C#N)c(SCC(=O)NC(C)CC)nc2c1 (stereo unspecified) |  | 6.15 µM (active)
9 | Cn1c(N)c(C(=O)CSc2nn(-c3ccc(F)cc3)c(=S)s2)c(=O)n(C)c1=O |  | 21.8 µM (active)
10 | Cc1ccc(C(=O)Nc2ccccc2C(N)=O)o1 | -1.39% [at 125 µM] | 
11 | Cc1nc2scc(C)n2c(=O)c1S(=O)(=O)N1CCN(c2ccccn2)CC1 |  | 30.9 µM (active)
12 | CCC1(C)Cc2c(sc3c2c2ncnn2c2nnc(SCC(=O)NCc4ccco4)n32)CO1 (stereo unspecified) |  | 8.7 µM (active)
13 | Cc1ccnc(NS(=O)(=O)c2ccc(N3C(=O)c4ccccc4C3=O)cc2)n1 |  | 18.8 µM (active)
14 | O=c1c2ccccc2cnn1Cc1n[nH]c(=S)n1-c1ccc(F)c(Cl)c1 |  | 15.5 µM (active)
15 | O=C(OCc1nc2ccsc2c(=O)[nH]1)c1cccc(S(=O)(=O)N2CCOCC2)c1 |  | 34.6 µM (active)
16 | CN(Cc1ccccc1)C(=O)c1ccccc1NC(=O)c1ccco1 | 3.37% [at 125 µM] | 
